# Source: PubChem (Broad Institute)
# Rows were chosen to be rich in hits. Some 3.1% of all compounds tested hit in one or more screens of this group.
# FGF22 binding – binders of human FGF22 protein, primary screen, FGF22 synaptogenesis inhibitor project, biophysical, thermal shift, single point. activity (Tm shift, normalised), % at 9.99 µM. recombinant FGF22 thermal shift, SYPRO orange fluorescence; percent of sucrose octasulfate shift, DMSO zero. 340,000 compounds, 1.5% hits;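 active means mean Tm shift, scaled 0 neutral to 100 positive control, at about 1.3% or above, every replicate too, limit read from the data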
# SIRT5 inh – SIRT5 desuccinylase inhibitors, primary screen, biochemical, fluorescence imaging, single point, set 5. AID 652115, 2013. NAD-dependent protein deacylase sirtuin-5, mitochondrial (Homo sapiens), Q9NXA8. inhibition, % at 15 µM. 330,000 compounds, 1.1% hits. Purified SirT5, succinyl-peptide AMC, trypsin-coupled fluorescence; in the data active means inhibition above about 15%
# ERAP1 inh – human ERAP1 aminopeptidase inhibitors, primary screen, biochemical, single point, plate reader | recombinant ERAP1, Leu-AMC fluorescence, 60 min | inhibition, % at 10.7 µM | 340,000 compounds, 0.15% hits | AID 652197, 2013;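 active means mean replicate inhibition of at least 30%, or all replicates individually reaching that 30% level; inactive means mean below 30% and not every replicate reaching it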
# Target sequence (Q9NZ08 whole entry, looked up): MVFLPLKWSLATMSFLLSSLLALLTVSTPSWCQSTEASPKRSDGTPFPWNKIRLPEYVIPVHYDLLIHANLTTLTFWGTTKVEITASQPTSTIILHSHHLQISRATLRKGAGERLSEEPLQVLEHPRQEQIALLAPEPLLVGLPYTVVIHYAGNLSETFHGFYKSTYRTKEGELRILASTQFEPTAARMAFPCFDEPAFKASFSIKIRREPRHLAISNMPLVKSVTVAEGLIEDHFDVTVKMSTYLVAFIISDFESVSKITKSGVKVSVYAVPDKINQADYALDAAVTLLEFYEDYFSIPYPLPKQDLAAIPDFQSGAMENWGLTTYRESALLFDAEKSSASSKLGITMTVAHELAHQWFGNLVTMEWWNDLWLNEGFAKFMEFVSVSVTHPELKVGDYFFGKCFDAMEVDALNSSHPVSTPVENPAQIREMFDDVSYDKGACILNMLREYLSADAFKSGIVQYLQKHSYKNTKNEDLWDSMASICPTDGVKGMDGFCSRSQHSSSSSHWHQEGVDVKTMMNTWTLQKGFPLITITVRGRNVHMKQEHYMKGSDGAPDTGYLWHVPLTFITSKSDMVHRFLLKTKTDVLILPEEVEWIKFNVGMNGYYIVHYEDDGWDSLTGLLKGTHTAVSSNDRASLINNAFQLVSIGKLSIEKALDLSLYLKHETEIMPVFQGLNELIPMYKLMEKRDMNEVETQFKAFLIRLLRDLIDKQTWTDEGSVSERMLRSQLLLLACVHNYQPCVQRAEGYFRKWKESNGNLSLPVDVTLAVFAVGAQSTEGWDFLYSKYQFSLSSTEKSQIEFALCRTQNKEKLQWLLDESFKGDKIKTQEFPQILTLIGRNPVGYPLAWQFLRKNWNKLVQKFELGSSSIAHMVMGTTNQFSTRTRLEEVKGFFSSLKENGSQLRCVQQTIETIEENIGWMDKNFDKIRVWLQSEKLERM
# Casp6 inh – human caspase-6 inhibitors, primary screen, biochemical, VEID-R110 fluorescence, single point, set 2; P55212; purified caspase-6, Z-VEID-R110 cleavage fluorescence; inhibition, % at 12.5 µM; 350,000 compounds, 0.53% hits; AID 686996, 2013;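 active means mean inhibition across replicates at least about 35%, with every replicate also reaching that limit, limit read from the data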
# Hits are given with their value; . = inactive; / = not tested or not shown.
SMILES,FGF22 binding,SIRT5 inh,ERAP1 inh,Casp6 inh
COc1ccc(S(=O)(=O)N(C)C[C@H]2Oc3c(NS(=O)(=O)c4ccc(Cl)cc4)cccc3C(=O)N([C@H](C)CO)C[C@H]2C)cc1,.,/,/,/
COc1ccc(NC(=O)CSc2ccccc2)cn1,43,.,.,.
Cc1nn(C)c(Oc2cccc(C(F)(F)F)c2)c1C=O,43.3,.,.,.
O=C(COC(=O)c1ccc([N+](=O)[O-])o1)Nc1cccc2ccccc12,.,.,.,.
COCCC(=O)N1CCCC(C(=O)c2ccc3c4c(cccc24)CC3)C1 (stereo not given),.,.,.,.
CO[C@@H]1CC[C@@H]2CCOc3c(C#N)cccc3C(=O)N(C)C[C@@H](OC)[C@@H](C)C(=O)N(C)C[C@@H]1O2,.,35,.,.
Cc1cccc(S(=O)(=O)N2C[C@@H]3[C@H](c4ccccc42)[C@@H](CO)N3CC2CCCC2)c1,.,.,.,.
CCSc1ccc(C(=O)NCC(=O)O)cc1,.,.,.,.
CN1[C@H](C(=O)N2CCCCC2)[C@@H](CO)[C@@H]2Cn3c(ccc(/C=C/c4ccccc4)c3=O)[C@@H]21,.,.,.,.
O=[N+]([O-])c1ccc(S(=O)(=O)N2CCC3(CC2)OCCN3S(=O)(=O)c2cccs2)cc1,.,.,.,36
COc1cc(/C=C2/C(=N)N3C(=NC2=O)SN=C3S(=O)(=O)C(C)C)ccc1OC(=O)c1ccco1,1.4,.,.,.
Cc1cc(NC(=O)CCCC(=O)NCc2ccccc2)no1,.,.,.,.
Oc1c(N=NC(=S)Nc2ccccc2F)c2ccccc2n1Cc1ccccc1,.,.,.,.
O=C(O)c1c2c(nc3ccc(Cl)cc13)CCC2,.,.,.,49.8
C#CCOc1ccc(/C=C2/C(=O)N(c3ccc(S(N)(=O)=O)cc3)N=C2C)cc1OC,.,.,.,39
CC1Oc2ccccc2N(CC(=O)NCc2ccc3c(c2)OCO3)C1=O (stereo not given),43,.,.,.
C[C@@H]1CCCCO[C@H](CN(C)C(=O)Cc2ccccc2)[C@H](C)CN([C@H](C)CO)C(=O)c2cc(NS(=O)(=O)c3ccccc3)ccc2O1,.,16,.,.
COc1cc(CC(=O)Nc2cc(S(=O)(=O)N3CCOCC3)ccc2N2CCCC2)cc(OC)c1OC,.,.,.,.
COc1cc(COCC(O)CN2CCN(Cc3ccccc3)CC2)cc(OC)c1OC (stereo not given),43.6,.,.,.
O=c1ccc(-c2ccccc2)n[nH]1,.,21,.,.
CCCC/C(O)=C1\C(=O)CC(C)(C)CC1=Nc1ccc(N)cc1,43,.,.,.
O=C(Nc1cccc(F)c1)N1C[C@H]2[C@@H](c3ccccc31)[C@@H](CO)N2C(=O)c1cccnc1,.,.,.,.
CN(C)C(=O)C[C@H]1C=C[C@H](NC(=O)C2CCOCC2)[C@H](CO)O1,/,.,.,.
COc1ccc(NC(=O)C(F)(OC)C(F)(F)F)c(OC)c1 (stereo not given),/,.,.,55
CCCC(=O)N1CC2(CN(C)C2)c2c(n(C)c3cc(OC)ccc23)[C@@H]1CO,.,/,.,/
SMILES,FGF22 binding,SIRT5 inh,ERAP1 inh,Casp6 inh
CN(C)/C=C/C(=O)c1ccc(Br)s1,43,.,.,.
COc1cc2cccc(OC)c(=O)c2c(O)c1OC,.,.,.,.
CCCN1C(C)C(C(=O)OCC)=CN(Cc2ccc(Br)cc2)S1(=O)=O (stereo not given),.,32,.,.
O=C(c1ccccc1)c1coc2ccc(O)c(Cl)c12,.,21.5,.,.
O=C(OCc1ccccc1)N1CCC2CC1c1cc(Cl)ccc12 (stereo not given),.,.,.,.
O=C(NCc1nnc2c3ccccc3c(-c3ccccc3)nn12)c1ccccc1Cl,44,.,.,.
CNC(=O)C[C@@H]1CC[C@H]2[C@H](COc3ccc(NC(=O)Nc4ccccc4F)cc3C(=O)N2C)O1,.,.,.,.
CC(C)NC(=O)N[C@H]1CC[C@@H](CCn2cc(-c3ccccc3)nn2)O[C@@H]1CO,.,.,.,.
O=Nc1c(-c2ccccc2)cc2ccccn12,43.1,.,.,.
Cn1nnnc1SCC(=O)NNC(=O)c1ccc(F)cc1,.,.,.,.
Cc1ccccc1NC(=S)NC1CCCC1,.,.,.,.
COc1ccc(Nc2nc3c(C)cccc3cc2C#N)cc1,43.0,.,.,.
O=C(Nc1ccc(C(F)(F)F)cc1)N1C[C@@H]2N[C@H](C1)C2c1ccc(/C=C/c2ccccc2)cc1 (stereo not given in full),/,.,.,.
Cc1ccnc(NS(=O)(=O)c2ccc(NC(=O)c3ccc([N+](=O)[O-])s3)cc2)n1,44.4,.,.,.
Cc1ccc(C2(C)NC(=O)N(CC(=O)NC3CCCCC3)C2=O)cc1 (stereo not given),.,.,.,.
CCOC(=O)c1c(NC(=O)Cn2ccsc2=N)sc(C)c1C,43,.,.,.
Nc1ccc2c3c(cccc13)C(=O)N(c1ccccc1)C2=O,.,.,.,.
CCOC(=O)c1ccccc1NC(=O)COC(=O)C1CCN(S(=O)(=O)c2ccccc2C(=O)OC)CC1,.,.,.,60
Cc1ccc(CN2CCN(Cc3cn(C)nc3C)CC2CCO)o1 (stereo not given),43.1,.,.,.
C[C@@H]1CN([C@H](C)CO)S(=O)(=O)c2ccc(C3=CCCCC3)cc2O[C@@H]1CN(C)C(=O)Nc1ccc2c(c1)OCO2,.,15,.,.
CN(C)C(=O)[C@@H]1[C@@H](CO)[C@@H]2Cn3c(ccc(-c4ccc(F)cc4)c3=O)[C@@H]2N1C(=O)c1ccccn1,.,.,.,.
Cc1noc(C)c1S(=O)(=O)Nc1ccc2c(c1)C(=O)N([C@H](C)CO)C[C@H](C)[C@H](CN(C)C(=O)CCCN(C)C)OCCCC[C@H](C)O2,.,/,/,/
Cc1cc(C(=O)COc2ccc(C#N)cc2)c(C)n1-c1ccc2c(c1)OCO2,.,35,.,.
CC(=O)N(C)C[C@@H]1Oc2ncc(-c3ccccc3C)cc2C(=O)N([C@H](C)CO)C[C@H]1C,.,32,.,.
C[C@@H]1CN([C@H](C)CO)C(=O)c2cc(NC(=O)c3ccncc3)ccc2O[C@@H](C)CCCCO[C@H]1CN(C)S(=O)(=O)c1ccccc1,.,.,.,.
COc1ccc(S(=O)(=O)N2CCOCC2)cc1NC(=O)c1cccc2c(=O)c(C)c(-c3ccccc3)oc12,.,27,.,.
CCCNC(=O)CN1C(=O)NC(Cc2c[nH]c3ccccc23)C1=O (stereo not given),.,.,.,.
C[C@H](CO)N1C[C@H](C)[C@H](CN(C)S(=O)(=O)c2ccccc2)Oc2ncccc2C1=O,.,.,.,.
